Screening results: PubChem, National Center for Advancing Translational Sciences (NCATS)
L3MBTL1 block: L3MBTL1 (human) inhibition. Q9Y468. AlphaScreen L3MBTL1–H3K9me1 peptide binding. Potency, µM (titrated, usually from 57.1 µM), inactives show at the highest dose activity, negative = inhibition, usual class: inhibitors. actives 0.66% (n = 230,000). AID 485360; further: on the % scale 0 is the no-effect control and ±100 the full control effect; nearly all actives have a fitted effect of over 60% in size
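AlphaScreen proximity signal between nickel-chelate acceptor and streptavidin donor beads (final 10 ug/mL) reports binding of 50 nM L3MBTL1 to 75 nM biotin-H3 K9me1 peptide; complex incubated with compounds 30 min at room temperature; cefsulodin titration as control.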
Sfp inh: blocks B. subtilis Sfp PPTase activity; Potency, µM, without a hit: largest response in the series, negative = inhibition, actives largely listed as inhibitors; AID 1490; actives 3.5% (n = 310,000); Biochemical Sfp PPTase activity, qHTS; Q9F4F7;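 further: the enzyme is Sfp with the accession as filed and its product quenches rhodamine fluorescence; 0% = enzyme reaction without inhibitor and -100% = no enzyme wells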
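With Hepes-Na pH 7.6 buffer containing 10 mM MgCl2, Sfp (15 nM) modified BHQ-2-YbbR (12.5 uM) using rhodamine-CoA (5 uM). Two reads 30 minutes apart at 525/598 nm yielded each well's rate.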
BAZ2B block: blocks human BAZ2B | Q9UIF8 | AlphaScreen BAZ2B-H3K14Ac peptide displacement | Potency, µM (doses to about 114 µM), inactives show top-dose activity change, negative = inhibition, actives largely listed as inhibitors | actives 4.4% (n = 360,000) | AID 504333; further: on the % scale 0 is the no-effect control and ±100 the full control effect; nearly all actives have a fitted effect of over 60% in size
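AlphaScreen displacement of biotin-H3(5-23)K14Ac peptide (50 nM final) from BAZ2B (50 nM final) in PBS pH 7.4, 0.01% Tween-20; complex preformed 30 min RT, then compounds (top 110 uM) 30 min RT, beads 20 min dark.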
HP1b chromo inh: blocks HP1-beta chromodomain binding to methylated histone tails | AlphaScreen HP1-beta / biotin-H3K9me3 peptide binding | Potency, µM (titrated, usually from 114 µM), for inactives: at the highest dose activity change, negative = inhibition, most hits filed as inhibitors | actives 0.56% (n = 390,000) | AID 540317; further: nearly all actives have a fitted effect of over 70% in size
Target sequence (P83916 whole entry, looked up): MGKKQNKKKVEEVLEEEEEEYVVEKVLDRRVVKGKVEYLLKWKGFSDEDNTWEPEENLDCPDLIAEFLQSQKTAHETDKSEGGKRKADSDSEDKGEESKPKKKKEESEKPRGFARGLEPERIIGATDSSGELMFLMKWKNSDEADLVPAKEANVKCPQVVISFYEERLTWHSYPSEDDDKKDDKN
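HP1-beta protein (50 nM final) preincubated 30 min at room temperature with biotinylated H3(1-18)K9me3 peptide (50 nM) in PBS pH 7.4, 0.01% Tween-20, then compound added for 30 min. AlphaScreen streptavidin donor/nickel chelate acceptor beads (10 ug/mL final), 30 min dark, luminescence read.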
G9a inh: blocks human histone lysine methyltransferase G9a; G9a H3K9 monomethylation, AlphaScreen, 2 h; Potency, µM (series often up to 102 µM), for the others: top-dose activity, negative = inhibition, actives largely listed as inhibitors; actives 8.8% (n = 350,000); AID 504332; further: on the % scale 0 is the no-effect control and ±100 the full control effect; nearly all actives have a fitted effect of over 75% in size
Target sequence (Q96KQ7 913-1193 limits assumed): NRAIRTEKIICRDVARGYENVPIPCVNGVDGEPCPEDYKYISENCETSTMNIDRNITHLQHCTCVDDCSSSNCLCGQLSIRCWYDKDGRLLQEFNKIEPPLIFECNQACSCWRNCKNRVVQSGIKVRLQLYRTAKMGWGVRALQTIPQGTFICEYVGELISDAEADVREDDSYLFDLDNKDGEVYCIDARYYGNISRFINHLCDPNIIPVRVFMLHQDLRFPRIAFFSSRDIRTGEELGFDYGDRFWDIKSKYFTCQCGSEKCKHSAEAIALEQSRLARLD
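G9a (20 nM) preincubated 15 min RT with compounds, then 500 nM biotinylated H3K9 peptide and 20 uM SAM added; 2 h RT reaction. Monomethyl-H3K9 product detected by AlphaScreen with anti-H3K9me1 antibody, streptavidin donor and anti-rabbit IgG acceptor beads.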
JMJD2A Tudor inh: blocks the human JMJD2A Tudor domain; O75164; AlphaScreen JMJD2A-Tudor / H3K4me3 peptide binding; Potency, µM (highest dose often 114 µM), for the others: at the top dose activity change, negative = inhibition, most hits filed as inhibitors; actives 4.4% (n = 390,000); AID 504339; further: on the % scale 0 is the no-effect control and ±100 the full control effect; nearly all actives have a fitted effect of over 50% in size
Numbers without * were called inactive; ? = inconclusive; / = not tested or not shown; ! = a repeat was not active; [ ] = another dose, or the depositor's remark. Most compounds without a hit are left out; they make up all but 12% or so of the library. The call rests on the fitted dose curve; in most records, active means well fitted curve in the direction sought with a large enough effect; inconclusive means small, poorly fitted or top-dose-only effect, or another doubt; inactive means no such curve, though single readings can be large; an effect the other way counts as inactive or inconclusive. Potency means the concentration at half of the fitted maximal effect.

SMILES	L3MBTL1 block	Sfp inh	BAZ2B block	HP1b chromo inh	G9a inh	JMJD2A Tudor inh
CC(=O)O[C@@]12CO[C@@H]1C[C@H](O)[C@@]1(C)C(=O)[C@H](O)C3=C(C)[C@@H](OC(=O)[C@H](O)[C@@H](NC(=O)OC(C)(C)C)c4ccccc4)C[C@](O)([C@@H](OC(=O)c4ccccc4)[C@H]21)C3(C)C	/	8.9µM*	-15%	/	17%[59 µM]	/
Fc1cccc(/C=N/Nc2nccnc2Cl)c1	2%	13%	-2%	45%	36%	-19%
Cc1c(-c2cccc(NC(=O)Nc3ccccc3)c2)nc2ncccn12	/	/	-3%	21%[57 µM]	-5%[59 µM]	-3%
CCCc1cc(=O)[nH]c(=S)[nH]1	4%	50µM*!	-1%	41%	-48%[12.7 µM]	-12%
Cc1ccc(S(=O)(=O)NCC(=O)N/N=C/c2ccc(Cl)cc2)cc1	25%	-2%	32%	19%	54%[59 µM]	-15%
CCCCCCCCCCCC(=O)NC(Cc1ccc(OC)c([N+](=O)[O-])c1)C(=O)O (stereo unspecified)	-17%	14%	-26%	9%	28µM*	-23%
COc1ccc(C2CC(=O)c3cc(-c4nc(-c5ccc(Cl)cc5)c(C)s4)c(=O)[nH]c3C2)cc1 (stereo unspecified)	/	/	1%	42%	-3%[59 µM]	-9%
O=C(O)c1cc(N/N=C/c2ccc(N3CCOCC3)s2)ccc1Cl	20µM*	56µM*	50µM*	?	2.2µM*	45µM*
Cc1cc(N2CCN(C)CC2)nc2ccc(NC(=S)NCCCN3CCc4ccccc4C3)cc12	/	8%	?	-7%	40µM*	-26%
Cc1cccc(N2CCN(c3ncnc4c3nc3n4CCCCC3)CC2)c1C	/	/	-14%	15%	-27%[59 µM]	-11%
CC(=Nc1ccc(C)cc1C)c1sc2ccccc2c1O	14%	-6%	?	20%	?	56µM*
O=C(Nc1cccnc1)Nc1ccc(Cl)cc1Cl	-9%	-11%	-19%	42%	50µM*	?
CCOc1cc(CNc2ccc(N3CCCCC3)cc2)cc(Br)c1OCC(=O)NC(C)(C)C	28µM*	-46%	11µM*	?	10µM*	10µM*
Cc1ccc(NC2c3ncccc3C(=O)N2Cc2ccc(F)cc2)cc1 (stereo unspecified)	-2%	10%	-36%	15%	?	-22%
Cn1c(=O)c2cn3c(c2n(C)c1=O)C(c1ccccc1)CC(c1ccccc1)=N3 (stereo unspecified)	/	-6%	?	19%	8.9µM*	?
Cc1ccc(Cn2c(SCCN3CCCCC3)nc3c2c(=O)[nH]c(=O)n3C)cc1	5%	11µM*	2%	-29%	25µM*	-22%
c1ccc(SSc2ccccn2)nc1	/	/	/	?	/	4µM*
O=C(NCc1ccc(Cl)cc1)c1ccc(CNc2c(N3CCCC3)c(=O)c2=O)cc1	/	-1%	0%	30%	1%	-5%
Cc1ccc(C)c(Nc2ccc3nonc3c2[N+](=O)[O-])c1	/	-1%	?	?	?	-36%
O=C(CCN1C(=O)/C(=C/c2ccccc2)SC1=S)NC1CCS(=O)(=O)C1 (stereo unspecified)	/	7%	-11%	-7%	58%	-22%
CN(c1ccccc1)S(=O)(=O)CS(=O)(=O)N(C)c1ccccc1	/	/	/	35%	/	-1%
CCOC(=O)c1c(NC(=O)COC(=O)c2ccncc2)sc(C)c1C	-6%	79µM*	-22%	4%	-31%	-13%
CCOc1ccc(C2NC(=O)c3c(COC)cc(C)nc3N2Cc2ccccc2)cc1OC (stereo unspecified)	/	/	-13%	41%	13%[59 µM]	-15%
COc1ccc(C)cc1NC(=O)c1cc(S(=O)(=O)NC2CCCCCC2)ccc1F	/	/	0%	20%	18%[59 µM]	-17%
CCN1c2ccccc2N(C)C1(C)c1ccccc1 (stereo unspecified)	-30%	32µM*	28µM*	32µM*	2.5µM*	8.9µM*
SMILES	L3MBTL1 block	Sfp inh	BAZ2B block	HP1b chromo inh	G9a inh	JMJD2A Tudor inh
O=C(c1ccccc1)c1cc2ccccc2oc1=O	/	8%	0%	26%	11%	-15%
CC(C)OC(=O)c1cccnc1SCc1cc(=O)n2ccccc2n1	2%	1%	-8%	54%	50µM*	-8%
COc1ccc2c(c1)C(C)CC(C)(C)N2C(=O)NC1CCCCC1 (stereo unspecified)	-9%	-1%	?	-11%	45µM*	-31%
COc1cc(/C=C2\CCC/C(=C\c3ccc(O)c(OC)c3)C2=O)ccc1O	/	-7%	?	?	45µM*	28µM*
CCCNC(=O)Cn1sc2nc(C)cc(C)c2c1=O	/	1.8µM*	50µM*	?	/	3.2µM*
Cc1cc(Cl)c(OCCCN2CCCCC2)c(Br)c1	-6%	-5%	50µM*	?	?	28µM*
COc1ccc(-c2csc(NCc3ccco3)n2)cc1C	/	-4%	45µM*	?	?	?
COc1ccc(NC(=O)CN(C)CC(=O)Nc2ccc3c(c2)CCC3)cc1	-4%	17%	-22%	16%	-19%	-17%
Cn1c(N=NC(=O)c2ccccc2)c(O)c2ccccc21	-22%	4%	22µM*	32µM*	?	32µM*
CCC/C=C(\CCC)C(NC(=O)C(C)(C)C)c1ccc(C(=O)OC)cc1 (stereo unspecified)	/	17%	/	/	/	/
CCc1ccc(C2CC(=O)c3c([nH]c(C(=O)OC4CCC(C)CC4)c3C)C2)cc1 (stereo unspecified)	/	/	1%	35%	3%[59 µM]	0%
CSc1nc2ccc(Nc3nc(N4CCOCC4)nc(N4CCOCC4)n3)cc2s1	7%	-16%	1%	3%	16µM*	-36%
CCOC(=O)Cn1c(=O)oc2cc(S(=O)(=O)Nc3cc(OC)cc(OC)c3)ccc21	/	/	-4%	25%	14%[59 µM]	-12%
O=C(O)/C=C/C(=O)Nc1ccc(Oc2ccccc2)cc1	-13%	15%	-23%	24%	/	-12%
O=C(O)CCN1C(=O)/C(=C\c2cccc(OCc3ccccc3)c2)SC1=S	/	11%	-38%	-15%	?	-34%
O=C(O)c1cc(=O)c2cccc(O)c2[nH]1	/	79µM*!	/	49%	-33%[2.33 µM]	28µM*
C=CCN1CCCC1CNC(=O)c1cc(S(N)(=O)=O)cc(OC)c1OC (stereo unspecified)	/	-1%	/	/	0%[12.7 µM]	/
Cc1sc(-n2c(C)ccc2C)c(C#N)c1C	-2%	63µM*	-6%	-33%	7.9µM*	-36%
CCCCc1ccc(NC(=O)c2cc(-c3ccc(C)c(F)c3)on2)cc1	/	/	-7%	1%	-10%[59 µM]	-24%
Cc1cccc(C2c3[nH]c4ccccc4c3CCN2C(=O)Cc2nc(-c3ccccc3)n[nH]2)n1 (stereo unspecified)	-6%	16%	-37%	-3%	?	?
